ROMK mod = human ROMK K+ channel modulation, primary screen; P48048; Tet-inducible ROMK, thallium flux fluorescence; actives lie on both sides; B-score at 10 µM; actives 2% (n = 130,000);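 active = signal ratio slope over the read window, or its plate-corrected B-score, at least 3 SD from the plate mean, either direction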;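 also: B-score of the F/F0 ratio slope over 7 to 12 s after thallium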
Arbovirus inh = blocks arbovirus infection | arbovirus infection cell-based antiviral screen | inhibition, % at 10 µM | actives 0.37% (n = 200,000) | AID 1251; in the data active = inhibition above about 30%
WT yeast gro inh = growth inhibition of WT yeast, mitochondrial fusion screen | AID 1362 | mitochondrial fusion phenotypic screen, WT strain | actives 2.1% (n = 190,000) | inhibition, % at 10 µM; in the data active = inhibition above about 58%; tested in S. cerevisiae
PERK inhibitor = inhibitors of human PERK kinase. CHO PERK-DD fusion, SEAP luminescence translation reporter. inhibition, % at 5.6 µM. actives 0.17% (n = 220,000). Q9NZJ5. AID 1416;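 active = inhibition above the mean inhibition of all tested compounds plus 3 SD, set separately per screening campaign, cut at about 2.9% in these data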;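 also: PERK kinase domain activated by AP20187 dimerizer at 100 nM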
ROMK hit retest = confirmation of human ROMK potassium channel modulators. shares compounds with ROMK mod. ROMK thallium flux, fluorescence ratio; hits give low values. normalized thallium flux (F/F0 slope) at 10 µM. actives 54% (n = 3,000). AID 1917;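 active = Flux at 10 µM at least 3 SD below or above vehicle control mean in one or both replicates; inconclusive = no clear call, values can overlap the other calls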
Each line names hits and unclear results; the compound was inactive in the other large screens (follow-up assays come after a bar, where shown). In the library only some 3.3% were active in any assay of this set; here they are far more common.

N#C/C(=C\c1ccc(Cl)c([N+](=O)[O-])c1)c1ccccn1	ROMK mod -6.9 | ROMK hit retest 0.053
COc1ccc(/C=N/NC(=O)c2cccnc2)cc1COc1ccc(NC(C)=O)cc1	ROMK mod 3.9 (no result: Arbovirus inh, WT yeast gro inh) | ROMK hit retest inconclusive
Cc1ccc2[nH]c3c(N4CCN(Cc5ccc6c(c5)OCO6)CC4)ncnc3c2c1	ROMK mod -3.8 | ROMK hit retest 0.061
Cc1ccc(C(=O)c2c(C)oc3c2C(=O)C(=O)c2ccccc2-3)cc1	none (no result: ROMK mod)
COc1ccc(CCNc2oc(COc3ccccc3Cl)nc2C#N)cc1OC	none (no result: ROMK mod) | ROMK hit retest 0.067
Cn1nnnc1SCCNCc1ccccc1OCc1ccc(F)cc1	ROMK mod -3.8 | ROMK hit retest 0.059
CCCCOC(=O)c1ccc(NC(=O)COC(=O)CSc2nc(C)cc(C)n2)cc1	ROMK mod -3.12 | ROMK hit retest inactive
OC(CNC1Cc2ccccc2C1)COc1ccc(Cl)cc1 (stereo not drawn)	ROMK mod -5.3 (no result: Arbovirus inh, WT yeast gro inh) | ROMK hit retest 0.049
O=C(CSc1nnc(-c2ccncc2)o1)N1CCCC1	none
CCOC(=O)c1cc(NC(=O)CSc2nnc(CN3CCOCC3)n2C)ccc1Cl	none (no result: ROMK mod)
COc1cccc(-c2nc(N3CCN(C)CC3)c3ccccc3n2)c1O	none (no result: Arbovirus inh, WT yeast gro inh)
COc1ccc(NC(=O)CSc2nc(C)cc(C)n2)cc1	none
O=C(CCl)NCc1cc(-c2ccc(Cl)cc2)no1	none
Cc1ccc(-n2c(Cc3cccn3C)nnc2SCC(=O)Nc2cc(C)on2)cc1	none (no result: ROMK mod)
CCOc1ccc(/C=C/[N+](=O)[O-])c2ccccc12	ROMK mod -3.78 | ROMK hit retest 0.0426
Cc1cc(Br)cn2ccnc12	ROMK mod 1.2, PERK inhibitor 3.0 | ROMK hit retest inactive
